# Measurements published in PubChem BioAssay (NCI).
# Compounds without any hit were thinned out: in the full panel of roughly 83,000, 20% have a hit.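 Interpretation: 100, growth as untreated; towards 0, rising growth inhibition; 0, no net growth; 0 to -100, cell death. Compounds scoring below 10 were considered active.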 A number with no mark means an inactive call. Calls of active or inactive are those of the source.
# Tested on: HCC-2998 colon
# Assay: NCI-60 one-dose screen, 48 h (100 = growth as untreated, 0 = no growth, -100 = all killed)
# Conditions: 10 µM unless noted
row,SMILES,growth
1,Cc1ccc(C2CC(c3ccc(Nc4nc(NCCO)nc(Nc5ccc(Cl)cc5)n4)cc3)=Nc3c(N)nc(N)nc3N2)cc1 (stereo unspecified),-65.3% (active)
2,Cn1ccnc1C(=O)/C=C/c1ccc(C(=O)Nc2ccc(NC(=O)CCNC(=O)c3csc(Br)n3)cc2)cc1,106%
3,COc1cc(/C=N/n2cnc3oc(-c4ccccc4)cc3c2=N)cc(CN2CCCC2)c1O,98.5%
4,Cn1cc(-c2nn3c(=O)cc(-c4ccccc4)nc3s2)c2cc(F)ccc21,79.5%
5,CCNC(=NCCCN(C)C)N/C(N)=N/c1nc2ccccc2s1,98.1%
6,CS(=O)(=O)c1ccc2c(c1)c1c(n2S(=O)(=O)c2ccc(Cl)cc2)CCCC1,30.1%
7,O=C(CSc1nnc(-c2ccc(Cl)cc2)n1-c1ccccc1)Nc1ccc(F)cc1,100%
8,O=[N+]([O-])c1ccc(-c2nnc(SCc3ccc(O)c4ncccc34)n2-c2ccccc2)cc1,41.9%
9,COc1cc2c3c(n(CCCN4CCC[C@H]4C(N)=O)c(=O)c2cc1OC)-c1cc2c(cc1C3=O)OCO2,30.5%
10,O=C1[C@@H]2Cc3c([nH]c4ccccc34)[C@H](c3c(Cl)cccc3Cl)N2C(=O)CN1C1CCN(Cc2ccccc2)CC1,10.6%
11,COc1ccc(C(=O)c2c(N)c(C#N)cn2-c2cccc(OC)c2)cc1,56.1%
12,Nc1ccc(-c2nnc(SCc3ccc(O)c4ncccc34)o2)cc1,14.3%
13,C/C(=N/Nc1nc(N/N=C(/C)c2ccc([N+](=O)[O-])cc2)nc(N2CCOCC2)n1)c1ccc([N+](=O)[O-])cc1,96%
14,O=C1c2c(O)cc(O)cc2O[C@@H](c2ccc(O)cc2)[C@@H]1c1c(O)cc(O)c2c(=O)cc(-c3ccc(O)c(O)c3)oc12,111%
15,COc1ccc2c(c1)oc1c3[nH]c4ccccc4c3c3c(c21)C(=O)N(O)C3=O,84.7%
16,COc1cc2c3c(n(CCCNC4CCCCC4)c(=O)c2cc1OC)-c1cc2c(cc1C3=O)OCO2,73.3%
17,C=CCn1c(SCC(=O)Nc2cccc(C(=O)/C=C/c3cc(OC)c(OC)c(OC)c3)c2)nc2ccccc2c1=O,82.5%
18,O=C1c2c(c3c4cc(O)ccc4oc3c3[nH]c4ccccc4c23)C(=O)N1O,34.6%
19,COC(=O)c1nc(-c2ccc(C)cc2)oc1S(=O)(=O)N1CCN(c2oc(-c3ccccc3)nc2C#N)CC1,113%
20,COc1ccc(-c2nnc(SCc3ccc(O)c4ncccc34)n2-c2ccccc2)cc1,31.9%
21,Oc1ccccc1/C=N/Nc1nc(N/N=C/c2ccccc2O)nc(N2CCOCC2)n1,58.9%
22,NS(=O)(=O)c1ccc(-n2cc(CC=O)nn2)cc1,97.9%
23,O=C(Cn1cc(CN2C(=O)c3ccc([N+](=O)[O-])cc3C2=O)nn1)Nc1ccc(F)cc1Cl,100%
24,C/C=C/C=C1\C[C@H]2CO[C@H](O2)C1=O,114%
25,O=C(COc1ccc(/C=C2\SC(=O)NC2=O)cc1)Nc1ccc(C(=O)/C=C/c2cc3ccccc3nc2Cl)cc1,64.6%
26,O=c1oc2ccc(-c3ccc(F)cc3F)cc2c(=O)n1-c1ccc(F)c(F)c1,14.5%
